The values below come from PubChem BioAssay (NCATS).

“And” between values parts separate entries of the source, which are not always exact repeats. Equal entries are not always repeated. Records with an inconclusive call do not appear. The source made the active and inactive calls. Unless noted, the call rests on the fitted dose curve; in most records, active means well fitted curve in the direction sought with a large enough effect; inconclusive means small, poorly fitted or top-dose-only effect, or another doubt; inactive means no such curve, though single readings can be large; an effect the other way counts as inactive or inconclusive.

Test [1] concerns the target Cytochrome P450 3A4 (Homo sapiens) (UniProt P08684). Kind of test: qHTS Assay for Inhibitors and Substrates of Cytochrome P450 3A4 (AID 884). Further: on the % scale 0 is the no-effect control and ±100 the full control effect; nearly all actives have a fitted effect of over 50% in size. The method in brief: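 20 nM human CYP3A4 with 25 uM Luciferin-PPXE (at KM) in 200 mM KPO4, preincubated 10 min with compound; NADPH regeneration started a 60 min RT reaction. Luciferin detected by luminescence, normalized to 57 uM ketoconazole as full inhibition.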
On the technique in general: qHTS replaces the single test concentration by a dilution series.

A short description of test [2]: Confirmation and Secondary Assay for Modulators of Hemoglobin Beta Chain Splicing at IVS2 654 locus (AID 910).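 Further: HeLa cells stably carrying EGFP split by mutant beta-globin IVS2-654 intron; per-well total GFP intensity by laser scanning cytometry after 2-day treatment; % of control where 0% means no effect.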 An outline of the steps:
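Readout: per-well total peak green fluorescence (488 nm ex, 500–520 nm em) from objects 5–250 µm, reflecting correct splicing of an EGFP-654 reporter. Compounds were applied for 2 days at 37 °C to overnight-plated HeLa EGFP-654 cells; controls were DMSO and 500 nM IVS2-654 PNA.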

Test [3] in a line: Confirmation and Secondary Assay for Modulators of Hemoglobin Beta Chain Splicing at IVS2 705 locus (AID 930).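 Further: HeLa cells stably expressing the EGFP-705 splicing reporter; GFP fluorescence per well restored by corrected splicing of the IVS2-705 intron in EGFP; % of control where 0% means no effect.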 An outline of the steps: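 HeLa EGFP-705 reporter; 500 cells/well, o/n 37C 5% CO2; cpd 2 d; 488 ex/500-520 em laser scan; total peak GFP intensity/well. Ref: 500 nM […] antisense PNA.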
Test [4] can be described thus: qHTS Assay for Lipid Storage Modulators (AID 1519; calls by dose curve; on activity change, negative = inhibition: on the % scale 0 is the no-effect control and ±100 the full control effect). The conditions noted are these: Drosophila S3 cells, BODIPY lipid droplet/cell ratio, laser cytometry, cells loaded with oleic acid. The method in brief:
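Cells seeded at 5,000 per well were treated with compounds over a concentration series and loaded with oleic acid (400 uM, as added). Lipid droplet fluorescence (488 nm excitation, 500-530 nm channel) was read by laser-scanning cytometry and normalized to 20 uM Triacsin C.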

Test [5] in a line: qHTS profiling for inhibitors of Plasmodium falciparum proliferation (AID 504749).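 Further: 0% = DMSO vehicle and full inhibition = artemisinin control; nearly all actives have a fitted effect of over 60% in size.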 The conditions noted are these: P. falciparum in erythrocytes, SYBR Green DNA, 72 h, at 28.7 µM (top of the series). An outline of the steps:
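Infected RBCs, 0.3% parasitemia/2.5% Hct final; cpd 72 h, 37 C, 5% CO2; lysis buffer with saponin/triton/SYBR Green I, o/n RT dark; FI 485/535; norm. to artemisinin (0.29 uM) and DMSO.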

Test [6] has as its target Ubiquitin carboxyl-terminal hydrolase 1 (Homo sapiens) (UniProt O94782). Kind of test: Inhibitors of USP1/UAF1: Pilot qHTS (AID 504865).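 Further: rhodamine fluorescence freed from ubiquitin-rhodamine substrate followed over time; top concentration of the series differs between compounds; on the % scale 0 is the no-effect control and ±100 the full control effect; nearly all actives have a fitted effect of over 35% in size.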 The method in brief:
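In 50mM HEPES pH 7.8 containing 0.5mM EDTA, 1mM TCEP, 0.1 mg/ml BSA and 0.01% Tween-20, 1nM USP1/UAF1 is exposed to compound for 15 min, then Ub-Rho (150nM final) is added and fluorescence is read over time.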

The target of test [7] is Cytochrome P450 3A4 (Homo sapiens) (UniProt P08684). As to the kind of experiment: qHTS Assay for Activators of Cytochrome P450 3A4 (AID 885). Further: nearly all actives have a fitted effect of over 65% in size. An outline of the steps: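 Steps: enzyme/substrate mix dispensed; compound added, 10 min RT; NADPH regeneration solution added, 60 min RT; luciferin detection buffer stops reaction; 20 min later luminescence measured.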
The target in test [8] is DNA dC->dU-editing enzyme APOBEC-3G (Homo sapiens) (UniProt Q9HC16). Kind of test: qHTS for inhibitors of Vif-A3G interactions: Validation (AID 588379). Further: 0% is about no effect. The method in brief: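 HeLa cells stably expressing Vif and A3G-eYFP, 700 cells/well, incubated overnight at 37 deg C, then exposed to compound overnight at 37 deg C. Inhibition of Vif-mediated degradation read as increased yellow fluorescence (Ex 488/Em 500-530) by laser-scanning cytometry.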

A short description of test [9]: qHTS assay for small molecule antagonists of peroxisome proliferator-activated receptor delta signaling (AID 588535; active means well fitted inhibition curve with a large enough effect in the signal ratio, with a control signal flat, not every such curve was filed as active; the % refers to the signal ratio;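 on max response: cells co-treated with a PPAR-delta agonist as stimulator during compound exposure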). The conditions noted are these: HEK293T PPARd-UAS-bla, beta-lactamase FRET ratio, 18 h; 460 nm channel. An outline of the steps:
(§1)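 HEK293T PPAR-delta-UAS-bla cells, 4000/well, 2% charcoal/dextran FBS; 5 h 37 C; cpd titration; 18 h 37 C; CCF4 2 h RT; FI 460/530 nm; Hill fit → IC50, efficacy.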

In test [10] the target is Peroxisome proliferator-activated receptor delta (Homo sapiens) (UniProt Q03181). Described as above. An outline of the steps:
as §1

For test [11], the target named is Vitamin D3 receptor (Homo sapiens) (UniProt P11473). Kind of test: qHTS assay for small molecule antagonists of vitamin D receptor signaling (AID 588541; calls by dose curve;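 further: receptor activated by calcitriol during compound treatment; on the % scale 0 is the no-effect control and ±100 the full control effect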). The method in brief:
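Antagonist-mode beta-lactamase reporter assay: HEK293T VDR-UAS-bla cells were exposed to titrated compound alongside 1-alpha,25-dihydroxyvitamin D3 at 3 nM final for 16 h. Values were normalized to the 50 nM agonist control and DMSO basal, with IC50 and efficacy from Hill equation fits.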

Test [12] in a line: qHTS assay for small molecule agonists of retinoid X receptor alpha signaling (AID 588544; calls by dose curve). The conditions noted are these: HEK293T RXRa-UAS-bla, beta-lactamase reporter, 18 h; 530 nm emission.
Test [13] has as its target Retinoic acid receptor RXR-alpha (Homo sapiens) (UniProt P19793). The description is as above.
A short description of test [14]: qHTS assay for small molecule antagonists of retinoid X receptor alpha signaling (AID 588546; active means well fitted inhibition curve with a large enough effect in the signal ratio, with a control signal flat, not every such curve was filed as active; the % refers to the signal ratio;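 further: cells stimulated with 9-cis-retinoic acid as agonist; on the % scale 0 is the no-effect control and ±100 the full control effect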). The conditions noted are these: HEK293T RXRa-UAS-bla, beta-lactamase ratio, antagonist mode; measured here: W530 green channel, cytotoxicity proxy. The method in brief:
(§2)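 Beta-lactamase reporter inhibition, read as CCF4 fluorescence ratio (ex 405, em 460/530 nm) after 2 h at RT. HEK293T UAS-bla cells, 2500/well, were stimulated with 9-cis-RA at 500 or 100 nM final alongside test compound for 18 h at 37 C.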

Test [15] deals with Retinoic acid receptor RXR-alpha (Homo sapiens) (UniProt P19793). The description is as above. Conditions: HEK293T RXRa-UAS-bla, beta-lactamase ratio, antagonist mode. The method in brief: as §2
In test [16] the target is Peroxisome proliferator-activated receptor alpha (Homo sapiens) (UniProt Q07869). Kind of test: qHTS assay for small molecule agonists of the peroxisome proliferator-activated receptor alpha (PPARalpha) signaling pathway (AID 651778). Further: % of control where 0% means no effect. Conditions: PathHunter PPARalpha complementation, chemiluminescence, 6 h; stronger effect = higher value. The method in brief:
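Chemiluminescence from complemented enzyme reported PPARalpha activation in cells after 6 hr of compound treatment at 37 C. The detection reagent was incubated for 60 min at room temperature, and compounds were scored as agonists.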

Test [17] can be described thus: qHTS assay for small molecule agonists of the antioxidant response element (ARE) signaling pathway measured by Nrf2-dependant transcriptional activity - cell viability counter screen (AID 720653; active means well fitted curve in the direction sought with a large enough effect in the repeat runs; an effect the other way counts as inactive or inconclusive; further: on the % scale 0 is the no-effect control and ±100 the full control effect). The conditions noted are these: ARE-bla HepG2 viability, CellTiter-Glo ATP luminescence, 16 h; stronger effect = lower value. The method in brief:
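Cytotoxicity counter screen: intracellular ATP quantified by CellTiter-Glo luminescence in the same ARE-bla HepG2 plates, after 16 h compound exposure and a 2 h beta-lactamase substrate step.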

Test [18] is described as follows: qHTS assay for cell viability of HEK293 cells (AID 743288). Further: on the % scale 0 is the no-effect control and ±100 the full control effect; nearly all actives have a fitted effect of over 50% in size. The conditions noted are these: ATP luminescence (CellTiter-Glo), 18 h; max response: stronger effect = lower value. An outline of the steps: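 HEK293 parental, 2,000 cells/well; ≥5 h pre-incubation 37 C; pintool compound addition; 18 h, 37 C; CellTiter-Glo 30 min RT; luminescence read.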
A short description of test [19]: qHTS assay for cell viability of the p53RE-bla HCT-116 cell line (AID 743292). Further: on the % scale 0 is the no-effect control and ±100 the full control effect; nearly all actives have a fitted effect of over 55% in size. An outline of the steps: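 HCT-116 p53RE-bla cells seeded 4,000/well; 5 h at 37 C; compound (DMSO) added; 16 h at 37 C; CellTiter-Glo added, 30 min RT; luminescence read.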
Test [20] concerns the target Nuclear receptor subfamily 1 group I member 2 (Rattus norvegicus) (UniProt Q9R1A7). As to the kind of experiment: qHTS assay for small molecule activators of the rat pregnane X receptor (rPXR) signaling pathway (AID 651751; call rule not given here; further: 0% is about no effect). Conditions: rPXR reporter cells, luciferase (One-Glo), 24 h.
Setting [21] is: measured here: cell count channel max response.
Setting [22] is: measured here: lipid channel max response.

Cytochrome P450 3A4 (Homo sapiens), sequence (P08684 whole entry, looked up): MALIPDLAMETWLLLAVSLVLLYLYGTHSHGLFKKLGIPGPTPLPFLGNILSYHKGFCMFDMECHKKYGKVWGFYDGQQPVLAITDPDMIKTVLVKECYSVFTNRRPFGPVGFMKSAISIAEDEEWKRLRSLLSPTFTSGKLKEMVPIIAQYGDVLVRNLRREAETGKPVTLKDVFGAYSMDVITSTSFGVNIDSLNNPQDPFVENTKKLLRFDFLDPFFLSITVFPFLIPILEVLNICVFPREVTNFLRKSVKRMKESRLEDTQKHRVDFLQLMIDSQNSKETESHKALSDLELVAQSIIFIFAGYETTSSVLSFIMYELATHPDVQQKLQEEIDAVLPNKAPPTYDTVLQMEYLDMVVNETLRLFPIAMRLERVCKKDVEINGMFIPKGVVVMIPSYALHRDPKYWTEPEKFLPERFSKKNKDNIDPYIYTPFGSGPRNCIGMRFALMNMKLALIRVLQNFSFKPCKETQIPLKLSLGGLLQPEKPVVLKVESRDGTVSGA
Ubiquitin carboxyl-terminal hydrolase 1 (Homo sapiens), sequence (O94782 whole entry, looked up): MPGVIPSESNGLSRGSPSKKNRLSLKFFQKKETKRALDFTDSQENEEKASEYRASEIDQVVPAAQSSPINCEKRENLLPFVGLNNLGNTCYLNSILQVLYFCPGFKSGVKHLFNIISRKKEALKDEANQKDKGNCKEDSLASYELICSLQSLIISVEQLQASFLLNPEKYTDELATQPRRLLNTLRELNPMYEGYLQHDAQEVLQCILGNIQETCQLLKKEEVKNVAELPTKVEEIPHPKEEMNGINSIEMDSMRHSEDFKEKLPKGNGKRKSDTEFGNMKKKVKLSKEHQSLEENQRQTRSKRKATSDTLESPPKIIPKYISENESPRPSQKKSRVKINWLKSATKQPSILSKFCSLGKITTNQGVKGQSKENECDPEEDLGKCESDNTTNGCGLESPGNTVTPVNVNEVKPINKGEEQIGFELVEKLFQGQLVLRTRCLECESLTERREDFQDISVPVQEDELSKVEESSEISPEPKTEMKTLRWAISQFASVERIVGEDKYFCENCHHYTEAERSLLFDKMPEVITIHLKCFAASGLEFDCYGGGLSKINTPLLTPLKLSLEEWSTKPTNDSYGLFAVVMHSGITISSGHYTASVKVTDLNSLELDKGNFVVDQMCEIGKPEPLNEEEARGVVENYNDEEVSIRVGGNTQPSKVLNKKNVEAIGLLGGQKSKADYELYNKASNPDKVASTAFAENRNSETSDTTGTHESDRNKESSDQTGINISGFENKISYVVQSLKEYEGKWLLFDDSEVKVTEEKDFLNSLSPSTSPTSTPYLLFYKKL
Vitamin D3 receptor (Homo sapiens), sequence (P11473 whole entry, looked up): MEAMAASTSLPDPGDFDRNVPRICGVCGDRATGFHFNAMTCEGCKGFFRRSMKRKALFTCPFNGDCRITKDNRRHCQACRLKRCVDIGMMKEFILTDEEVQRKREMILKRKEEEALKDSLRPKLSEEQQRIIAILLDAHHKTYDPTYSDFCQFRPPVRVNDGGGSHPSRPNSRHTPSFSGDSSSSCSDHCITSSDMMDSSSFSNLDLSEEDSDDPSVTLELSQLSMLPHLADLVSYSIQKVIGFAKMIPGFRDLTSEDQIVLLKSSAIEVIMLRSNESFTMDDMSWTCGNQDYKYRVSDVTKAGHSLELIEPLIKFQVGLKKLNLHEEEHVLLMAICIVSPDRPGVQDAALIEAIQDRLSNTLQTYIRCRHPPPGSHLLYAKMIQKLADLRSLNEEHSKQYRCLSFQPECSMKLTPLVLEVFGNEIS
Nuclear receptor subfamily 1 group I member 2 (Rattus norvegicus), sequence (Q9R1A7 whole entry, looked up): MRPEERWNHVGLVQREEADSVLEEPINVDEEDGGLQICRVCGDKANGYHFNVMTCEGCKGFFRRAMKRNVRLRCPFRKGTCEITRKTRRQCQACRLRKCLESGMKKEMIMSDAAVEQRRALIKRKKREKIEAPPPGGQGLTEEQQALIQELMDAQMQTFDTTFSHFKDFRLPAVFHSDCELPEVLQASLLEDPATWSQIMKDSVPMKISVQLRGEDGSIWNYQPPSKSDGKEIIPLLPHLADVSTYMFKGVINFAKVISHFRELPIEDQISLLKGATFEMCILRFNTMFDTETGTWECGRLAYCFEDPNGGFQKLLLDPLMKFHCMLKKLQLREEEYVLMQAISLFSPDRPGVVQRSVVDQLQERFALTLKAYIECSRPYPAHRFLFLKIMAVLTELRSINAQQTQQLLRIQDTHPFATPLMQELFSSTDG
Retinoic acid receptor RXR-alpha (Homo sapiens), sequence (P19793 whole entry, looked up): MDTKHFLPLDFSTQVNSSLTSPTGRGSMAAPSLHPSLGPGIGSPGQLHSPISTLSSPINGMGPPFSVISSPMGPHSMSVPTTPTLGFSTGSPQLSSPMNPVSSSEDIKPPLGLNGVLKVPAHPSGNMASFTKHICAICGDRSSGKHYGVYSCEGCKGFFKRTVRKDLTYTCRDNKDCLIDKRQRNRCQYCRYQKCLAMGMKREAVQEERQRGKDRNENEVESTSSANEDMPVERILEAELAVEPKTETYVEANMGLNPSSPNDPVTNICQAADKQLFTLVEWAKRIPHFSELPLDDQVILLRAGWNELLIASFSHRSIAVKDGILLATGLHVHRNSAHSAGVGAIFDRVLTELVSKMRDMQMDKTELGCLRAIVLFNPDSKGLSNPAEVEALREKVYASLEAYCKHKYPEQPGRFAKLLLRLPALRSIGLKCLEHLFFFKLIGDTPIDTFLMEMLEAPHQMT
Peroxisome proliferator-activated receptor alpha (Homo sapiens), sequence (Q07869 whole entry, looked up): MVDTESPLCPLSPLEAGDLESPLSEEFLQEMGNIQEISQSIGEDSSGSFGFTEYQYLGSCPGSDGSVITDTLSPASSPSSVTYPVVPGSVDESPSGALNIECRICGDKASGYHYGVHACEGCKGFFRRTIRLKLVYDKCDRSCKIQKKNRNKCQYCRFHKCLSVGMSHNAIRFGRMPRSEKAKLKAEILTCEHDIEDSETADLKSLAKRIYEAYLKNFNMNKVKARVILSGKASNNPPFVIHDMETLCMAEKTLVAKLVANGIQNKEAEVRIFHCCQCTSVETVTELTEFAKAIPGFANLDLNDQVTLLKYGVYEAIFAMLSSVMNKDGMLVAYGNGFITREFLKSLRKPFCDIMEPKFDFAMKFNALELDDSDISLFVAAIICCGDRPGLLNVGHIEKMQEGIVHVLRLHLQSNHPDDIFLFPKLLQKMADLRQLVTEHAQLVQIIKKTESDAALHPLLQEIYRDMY
Peroxisome proliferator-activated receptor delta (Homo sapiens), sequence (Q03181 whole entry, looked up): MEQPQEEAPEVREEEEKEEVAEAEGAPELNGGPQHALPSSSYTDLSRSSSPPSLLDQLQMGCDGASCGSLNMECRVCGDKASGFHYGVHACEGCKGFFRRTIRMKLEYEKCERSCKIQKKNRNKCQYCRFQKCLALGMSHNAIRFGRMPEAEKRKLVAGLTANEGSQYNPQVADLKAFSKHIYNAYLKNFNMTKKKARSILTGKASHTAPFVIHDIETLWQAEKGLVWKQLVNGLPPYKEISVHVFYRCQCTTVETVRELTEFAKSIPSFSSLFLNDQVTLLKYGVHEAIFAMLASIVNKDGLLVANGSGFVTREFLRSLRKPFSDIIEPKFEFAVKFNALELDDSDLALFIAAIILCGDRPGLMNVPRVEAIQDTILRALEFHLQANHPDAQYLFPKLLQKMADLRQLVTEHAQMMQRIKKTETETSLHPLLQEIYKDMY
DNA dC->dU-editing enzyme APOBEC-3G (Homo sapiens), sequence (Q9HC16 whole entry, looked up): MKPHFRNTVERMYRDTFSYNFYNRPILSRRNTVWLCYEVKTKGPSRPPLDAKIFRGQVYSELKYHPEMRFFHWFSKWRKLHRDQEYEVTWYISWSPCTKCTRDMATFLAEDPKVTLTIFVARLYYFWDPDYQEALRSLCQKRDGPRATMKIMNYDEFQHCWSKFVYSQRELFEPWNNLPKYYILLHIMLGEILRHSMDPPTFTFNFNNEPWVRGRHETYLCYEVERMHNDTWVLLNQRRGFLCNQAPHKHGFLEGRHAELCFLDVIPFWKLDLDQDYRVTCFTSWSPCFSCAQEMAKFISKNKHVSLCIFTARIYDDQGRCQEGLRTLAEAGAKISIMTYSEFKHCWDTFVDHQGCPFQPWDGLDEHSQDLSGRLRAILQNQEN

Regarding `CNc1ccc(C(=O)CC(O)CCC(C)C2OC(=O)CC(O)CC(=O)CC(O)CC(O)CC(O)CC(O)CC3(O)CC(O)C(C(=O)OC)C(CC(O[C@@H]4OC(C)C(O)C(N)C4O)/C=C/C=C/C=C/C=C/C=C/C=C/C=C/C2C)O3)cc1` (some centres not stated), the Potency entry in test [1], in test [2] and in test [3] was “inactive” throughout. For the same compound, the activity change, negative = inhibition in [4] (at 57.5 µM (top of the series)) was 9.29% (inactive). Further, the max response in test [4] (setting [21]) was 14.1%; in test [4] (setting [22]) it was 27.6%. For the same compound, the results for the activity, negative = inhibition in [5] (parasite line A) and in [5] (parasite line B) were 6.26% (inactive) and 3.77% (inactive), respectively.
As to `CN1[C@@H]2CC(OC(=O)[C@H](CO)c3ccccc3)C[C@@H]1[C@H]1O[C@H]12` (some centres not stated), in [4] (at 57.5 µM (top of the series)), the activity change, negative = inhibition was 4.98% (inactive). Also, the max response is -8.42% in test [4] (setting [21]) and -4.12% in test [4] (setting [22]). The Potency result in test [6] was “inactive”.
As for `C=C1CC[C@H](O)C/C1=C/C=C1\CCC[C@]2(C)[C@H]1CC[C@H]2[C@@H](C)CCCC(C)C`, the activity change, negative = inhibition in test [4] (at 25.7 µM (top of the series)) was 0.847% (inactive). Further, the max response in [4] (setting [21]) was 8.85%; in test [4] (setting [22]), 12%. Further, the Potency result in test [6] was “inactive”.
Take `C[C@]12CCC3C(CC[C@H]4C[C@@H](O)CC[C@]34C)[C@@H]1CCC2=O` (some centres not stated): the Potency entry in test [7] and in test [6] was “inactive” in each case. In addition, the activity change, negative = inhibition in [4] (at 57.5 µM (top of the series)) is 0.0615% (inactive). The max response is -8.24% in test [4] (setting [21]) and -8.16% in test [4] (setting [22]). The outcome in [8] was inactive.
Take `COP(N)(=O)SC` (configuration not stated): the Potency entry in test [1], in test [2], in [3], in [6], in test [10] and in [13] was “inactive” each time. Further, in test [19], the Potency result was “inactive”. Further, in test [4] (at 57.5 µM (top of the series)), the activity change, negative = inhibition is 4.67% (inactive). The max response in [4] (setting [21]) was 0.934%; in test [4] (setting [22]), 6.43%; in test [9], 57.3% and -26.4%; in test [12], -14.8% and -10.1%; in [14], -17.3% and -16.5%; in [15] it was -4.89% (inactive) and -18.9% (inactive). In addition, the max response in test [16] is -4.83% (inactive) and -1.06% (inactive); in test [17], 9.18% (inactive) and -6.05% (inactive); in [18] it was -4.36% (inactive) and -1.51% (inactive); in [20], -2.32% (inactive) and -2.07% (inactive). For the same compound, the outcome in test [11] was inactive.
On to `CC(C)OC(=O)Nc1cccc(Cl)c1`, for which the Potency entry in [1], in [2], in test [3], in [6], in test [10] and in [13] was “inactive” throughout. Further, the Potency entry in test [19] is “inactive”. In test [4] (at 57.5 µM (top of the series)), the activity change, negative = inhibition is 8.95% (inactive). For the same compound, the max response is 5.17% in test [4] (setting [21]); 15.8% in test [4] (setting [22]); 2.77% in [9]; -7.86% in test [12]; -4.63% in test [14]; 4.34% (inactive) in test [15]. Further, the max response in test [16] is -1.91% (inactive); in [17] it was -10.2% (inactive); in [18], -6.02% (inactive). Besides, the compound was called inactive in test [11].
In the case of `CN1C2CC(OC(=O)C(CO)c3ccccc3)C[C@@H]1[C@H]1OC21` (some centres not stated), in test [4] (at 57.5 µM (top of the series)), the activity change, negative = inhibition was 7.13% (inactive). Also, the max response is 12.9% in [4] (setting [21]) and 25.6% in test [4] (setting [22]). Further, in test [6], the Potency result was “inactive”.
For `O=C(O)COc1cc(Cl)c(Cl)cc1Cl`, the Potency entry in [1], in [2], in test [3], in test [6], in test [10] and in test [13] was “inactive” each time. In addition, the Potency entry in test [19] was “inactive”. Also, in test [4] (at 57.5 µM (top of the series)), the activity change, negative = inhibition is 1.28% (inactive). The max response in test [4] (setting [21]) is 13.2%; in [4] (setting [22]), 18.6%; in test [9] it was 15.2%; in [12], 28.5%; in [14], 20.3%; in [15], -33.7% (inactive). Further, the max response in [16] is -1.8% (inactive); in test [17], -9.62% (inactive); in test [18] it was -0.339% (inactive); in [20], -2.98% (inactive). Moreover, in test [11], the outcome was inactive.
